According to PubChem BioAssay (NCATS):
A number with no mark means an inactive call. Results filed as inconclusive are left out. Activity calls are given as the source filed them. Unless noted, the call rests on the fitted dose curve; in most records, active means well fitted curve in the direction sought with a large enough effect; inconclusive means small, poorly fitted or top-dose-only effect, or another doubt; inactive means no such curve, though single readings can be large; an effect the other way counts as inactive or inconclusive.

Tests used:
[1] = molecular target: Lysosomal acid glucosylceramidase (Homo sapiens) (UniProt P04062); assay: Glucocerebrosidase-p2 (AID 348; in the data active means potency below about 10 µM; further: potency means the concentration at half of the fitted maximal effect); conditions: purified GBA, blue fluorogenic substrate, 40 min
Lysosomal acid glucosylceramidase (Homo sapiens), sequence (P04062 whole entry, looked up): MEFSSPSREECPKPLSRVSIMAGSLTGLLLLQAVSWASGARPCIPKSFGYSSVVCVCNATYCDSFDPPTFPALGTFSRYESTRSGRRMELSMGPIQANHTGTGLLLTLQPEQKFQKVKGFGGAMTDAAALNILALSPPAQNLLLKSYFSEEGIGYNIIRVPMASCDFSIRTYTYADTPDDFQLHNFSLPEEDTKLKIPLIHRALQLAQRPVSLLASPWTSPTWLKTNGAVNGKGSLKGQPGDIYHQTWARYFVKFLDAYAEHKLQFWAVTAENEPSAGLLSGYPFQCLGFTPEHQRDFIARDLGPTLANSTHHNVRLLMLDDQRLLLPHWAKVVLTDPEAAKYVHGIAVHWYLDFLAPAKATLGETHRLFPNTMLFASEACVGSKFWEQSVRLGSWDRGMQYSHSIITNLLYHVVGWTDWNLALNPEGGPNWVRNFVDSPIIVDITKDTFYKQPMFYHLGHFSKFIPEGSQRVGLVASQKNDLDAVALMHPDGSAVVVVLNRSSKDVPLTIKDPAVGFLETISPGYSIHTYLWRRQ
How it was run: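 Compounds titrated from 0.6 nM upwards against 0.2 nM enzyme in pH 5.9 citric acid/KH2PO4, taurocholate, tween-20; blue fluorogenic substrate 80 uM, 40 min room temperature, stopped and read Ex 365/Em 440 for AC50.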

[2] = AP1 Signaling Pathway (AID 357; active means well fitted curve in either direction with a large enough effect, not every such curve was filed as active;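 further: ME-180 reporter cells stimulated with EGF at its EC50 level; on the % scale 0 is the no-effect control and ±100 the full control effect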); conditions: ME-180 AP-1-bla reporter, EGF-induced, beta-lactamase ratio, 5 h; at 7.69 µM (top of the series) unless noted
How it was run: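 A ratiometric CCF4 readout (405 nm excitation; 460 and 530 nm emission) quantified AP-1-driven beta-lactamase in ME-180 cells after 5 h with compound and EC50 EGF; AC50 values were derived for activators and inhibitors.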

[3] = molecular target: Cytochrome P450 1A2 (Homo sapiens) (UniProt P05177); assay: p450-cyp1a2 (AID 410; calls by dose curve; further: potency means the concentration at half of the fitted maximal effect); conditions: recombinant CYP1A2, luciferin-ME demethylation, luminescence; series mostly up to 57 µM
Cytochrome P450 1A2 (Homo sapiens), sequence (P05177 whole entry, looked up): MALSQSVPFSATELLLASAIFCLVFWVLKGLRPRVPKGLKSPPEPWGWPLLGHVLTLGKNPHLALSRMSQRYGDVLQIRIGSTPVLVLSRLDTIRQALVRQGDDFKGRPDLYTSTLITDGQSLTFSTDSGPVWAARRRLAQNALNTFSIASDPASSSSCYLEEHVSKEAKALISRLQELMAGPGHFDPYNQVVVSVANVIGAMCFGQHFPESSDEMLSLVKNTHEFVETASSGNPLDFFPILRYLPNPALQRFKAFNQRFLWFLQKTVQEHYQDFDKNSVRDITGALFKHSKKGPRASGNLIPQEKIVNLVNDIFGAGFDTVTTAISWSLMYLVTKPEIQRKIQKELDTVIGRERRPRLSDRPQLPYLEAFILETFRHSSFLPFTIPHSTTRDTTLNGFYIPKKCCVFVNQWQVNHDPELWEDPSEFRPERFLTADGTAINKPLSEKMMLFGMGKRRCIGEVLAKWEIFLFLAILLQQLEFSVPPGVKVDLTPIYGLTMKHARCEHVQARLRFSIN
How it was run: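 20nM CYP1A2 with 100uM Luciferin-ME (at Km) in 100mM KPO4; compound preincubated 10 min, NADPH regeneration added, 60 min at room temperature. Luciferin quantified by luminescence after detection reagent; normalized to 57 uM furafylline.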

[4] = NFAT Signaling Pathway (AID 444; active means well fitted curve in either direction with a large enough effect, not every such curve was filed as active;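 further: carbachol stimulus at about its EC50 of 1 µM final; on the % scale 0 is the no-effect control and ±100 the full control effect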); conditions: Jurkat NFAT-bla M1, carbachol, beta-lactamase ratio, 5 h; at 7.69 µM (top of the series) unless noted
How it was run: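 Jurkat cells with NFAT-driven β-lactamase reporter and co-expressed M1 receptor, stimulated with carbachol (final 1 uM, ~EC50), compound titration, 5 h at 37 °C. CCF4 loaded 1 h at RT; 460/530 nm ratio gave %activity and AC50.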

[5] = Stat Signaling Pathway (AID 446; active means well fitted curve in either direction with a large enough effect, not every such curve was filed as active;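 further: ME-180 cervical cancer cells given 40 pM IL-6 alongside compound; SIE-controlled beta-lactamase reporter measured as 460/530 nm FRET emission ratio; on the % scale 0 is the no-effect control and ±100 the full control effect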); conditions: ME-180 SIE beta-lactamase reporter, IL-6 stimulated, 5 h; at 7.69 µM (top of the series) unless noted
How it was run: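 Screening format detects activators and inhibitors alike: ME-180 SIE-bla cells stimulated at 40 pM IL-6 for 5 hrs with compound, then dual-emission beta-lactamase read at 405 nm excitation.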

[6] = molecular target: Glucocorticoid receptor (Homo sapiens) (UniProt P04150); assay: GR-GFP Redistribution (AID 450;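 active means compounds whose dose series gives a full or clear partial fitted curve of increased nuclear translocation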; further: potency means the concentration at half of the fitted maximal effect); conditions: U2OS GR-GFP nuclear translocation, laser cytometry, 2 h
Glucocorticoid receptor (Homo sapiens), sequence (P04150 whole entry, looked up, the tested form may be a part): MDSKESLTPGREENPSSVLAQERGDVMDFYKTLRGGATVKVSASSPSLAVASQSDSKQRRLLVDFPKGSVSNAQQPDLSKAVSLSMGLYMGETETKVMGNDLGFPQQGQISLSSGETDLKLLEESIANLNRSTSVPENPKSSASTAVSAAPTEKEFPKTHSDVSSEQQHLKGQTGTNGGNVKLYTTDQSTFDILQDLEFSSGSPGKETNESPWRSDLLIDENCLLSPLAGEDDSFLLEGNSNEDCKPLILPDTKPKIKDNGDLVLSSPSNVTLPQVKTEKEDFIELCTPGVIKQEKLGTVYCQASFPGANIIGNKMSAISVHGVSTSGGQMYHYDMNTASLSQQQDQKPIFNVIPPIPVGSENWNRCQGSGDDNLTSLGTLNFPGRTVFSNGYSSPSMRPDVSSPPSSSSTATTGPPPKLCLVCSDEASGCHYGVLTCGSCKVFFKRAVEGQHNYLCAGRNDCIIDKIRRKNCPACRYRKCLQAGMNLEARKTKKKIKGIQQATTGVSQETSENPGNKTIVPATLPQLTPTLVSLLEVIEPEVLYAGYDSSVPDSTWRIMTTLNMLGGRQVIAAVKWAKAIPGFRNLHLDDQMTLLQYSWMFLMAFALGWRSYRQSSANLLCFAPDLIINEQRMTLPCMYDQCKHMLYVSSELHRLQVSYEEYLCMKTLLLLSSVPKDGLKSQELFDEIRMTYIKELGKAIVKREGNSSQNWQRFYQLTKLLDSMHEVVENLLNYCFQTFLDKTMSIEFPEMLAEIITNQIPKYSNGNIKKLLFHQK

[7] = molecular target: Glucocorticoid receptor (Homo sapiens) (UniProt P04150); assay: GR-EFC Redistribution (AID 451; calls by dose curve; further: potency means the concentration at half of the fitted maximal effect); conditions: CHO-K1 GR-EFC translocation, beta-gal luminescence, 2 h
How it was run: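 CHO-K1 cells expressing nuclear EA and GR-ED fragments of b-gal; compounds titrated up to 46 uM final, 2 h at 37 C. GR nuclear translocation read as complemented b-gal luminescence after 1 h RT detection.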

[8] = molecular target: Mitogen-activated protein kinase 10 (Mus musculus) (UniProt Q61831); assay: JNK3 AlphaScreen Assay (AID 530; active means well fitted curve in either direction with a large enough effect, not every such curve was filed as active;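 further: kinase came from lysate of stimulated human HepG2 cells; signal reports phosphorylation of biotinylated GST-cJun 1-79 at Ser73 with 10 µM ATP; on the % scale 0 is the no-effect control and ±100 the full control effect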); conditions: JNK3 lysate, c-Jun phosphorylation; series mostly up to 57.1 µM
How it was run: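 Pre-activated (IL-1β/TNFα) JNK3 in HepG2 lysates phosphorylates biotin-GST-cJun(1-79), 10 uM ATP; anti-phospho-cJun(Ser73) AlphaScreen read at room temperature, pH 7.6 Tris buffer. Compounds pre-incubated 15 min as titrations.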

[9] = molecular target: 3',5'-cyclic-AMP phosphodiesterase 4B (Homo sapiens) (UniProt Q07343); assay: qHTS Assay for Inhibitors of PDE-IV (AID 607; active means well fitted activation curve with a large enough effect in the main read-out, with a control signal flat, not every such curve was filed as active; further: % of control where 0% means no effect); conditions: HEK293 ACTOne CNG channel cells, membrane potential fluorescence; series mostly up to 22.9 µM
3',5'-cyclic-AMP phosphodiesterase 4B (Homo sapiens), sequence (Q07343 whole entry, looked up): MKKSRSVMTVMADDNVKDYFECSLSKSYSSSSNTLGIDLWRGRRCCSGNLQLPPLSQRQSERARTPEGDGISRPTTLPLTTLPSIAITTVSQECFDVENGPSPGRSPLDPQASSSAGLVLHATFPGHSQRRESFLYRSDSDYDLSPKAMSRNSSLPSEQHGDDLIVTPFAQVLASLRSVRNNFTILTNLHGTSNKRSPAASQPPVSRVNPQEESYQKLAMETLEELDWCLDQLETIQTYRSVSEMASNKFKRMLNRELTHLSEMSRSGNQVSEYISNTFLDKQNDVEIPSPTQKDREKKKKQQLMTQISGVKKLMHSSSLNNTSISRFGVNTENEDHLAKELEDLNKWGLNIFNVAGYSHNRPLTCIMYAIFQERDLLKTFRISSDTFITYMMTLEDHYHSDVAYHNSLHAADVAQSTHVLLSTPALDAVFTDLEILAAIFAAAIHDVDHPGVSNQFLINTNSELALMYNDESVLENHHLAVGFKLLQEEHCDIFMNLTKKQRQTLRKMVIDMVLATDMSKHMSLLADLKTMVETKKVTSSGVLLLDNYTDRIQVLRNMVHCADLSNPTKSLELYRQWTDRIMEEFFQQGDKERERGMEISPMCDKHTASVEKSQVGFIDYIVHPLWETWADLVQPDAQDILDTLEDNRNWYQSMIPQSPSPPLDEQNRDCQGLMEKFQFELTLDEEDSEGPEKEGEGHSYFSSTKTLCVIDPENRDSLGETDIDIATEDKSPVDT
How it was run: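 The readout is membrane depolarisation from a cAMP-sensing CNG channel, detected with a potential dye at ex 535/em 590. Cells were HEK293-derived (endogenous PDE-IV) at 1000 cells/well, titrated up to 22.9 uM final.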

[10] = molecular target: Cytochrome P450 3A4 (Homo sapiens) (UniProt P08684); assay: qHTS Assay for Inhibitors and Substrates of Cytochrome P450 3A4 (AID 884); conditions: recombinant CYP3A4, Luciferin-PPXE luminescence; series mostly up to 57.1 µM; further: potency means the concentration at half of the fitted maximal effect; nearly all actives have a fitted effect of over 50% in size
Cytochrome P450 3A4 (Homo sapiens), sequence (P08684 whole entry, looked up): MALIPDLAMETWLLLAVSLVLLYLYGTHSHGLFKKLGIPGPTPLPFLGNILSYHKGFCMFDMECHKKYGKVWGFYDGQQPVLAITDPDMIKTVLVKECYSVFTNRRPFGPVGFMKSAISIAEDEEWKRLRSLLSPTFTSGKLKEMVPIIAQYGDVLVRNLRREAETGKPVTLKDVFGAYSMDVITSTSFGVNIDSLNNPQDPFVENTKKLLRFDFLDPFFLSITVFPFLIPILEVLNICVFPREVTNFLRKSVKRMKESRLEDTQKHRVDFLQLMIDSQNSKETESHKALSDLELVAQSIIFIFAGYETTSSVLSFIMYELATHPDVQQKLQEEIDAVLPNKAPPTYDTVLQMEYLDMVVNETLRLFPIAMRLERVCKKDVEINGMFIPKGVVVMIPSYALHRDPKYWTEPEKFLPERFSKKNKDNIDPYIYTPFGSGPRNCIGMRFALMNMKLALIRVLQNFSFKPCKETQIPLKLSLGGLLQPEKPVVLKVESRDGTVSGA
How it was run: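 20 nM human CYP3A4 with 25 uM Luciferin-PPXE (at KM) in 200 mM KPO4, preincubated 10 min with compound; NADPH regeneration started a 60 min RT reaction. Luciferin detected by luminescence, normalized to 57 uM ketoconazole as full inhibition.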

[11] = molecular target: Cytochrome P450 3A4 (Homo sapiens) (UniProt P08684); assay: qHTS Assay for Activators of Cytochrome P450 3A4 (AID 885); conditions: recombinant CYP3A4, Luciferin-PPXE luminescence, 60 min; series mostly up to 57.1 µM; further: nearly all actives have a fitted effect of over 65% in size
How it was run: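 Steps: enzyme/substrate mix dispensed; compound added, 10 min RT; NADPH regeneration solution added, 60 min RT; luciferin detection buffer stops reaction; 20 min later luminescence measured.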

[12] = molecular target: Dual specificity protein kinase CLK4 (Homo sapiens) (UniProt Q9HAZ1); assay: qHTS Assay for Inhibitors of CDC-like Kinase 4 (Kinase-Glo Assay) (AID 1770); conditions: recombinant Clk4, Kinase-Glo ATP depletion luminescence; series mostly up to 66.7 µM; further: nearly all actives have a fitted effect of over 65% in size; further: potency means the concentration at half of the fitted maximal effect
Dual specificity protein kinase CLK4 (Homo sapiens), sequence (Q9HAZ1 whole entry, looked up): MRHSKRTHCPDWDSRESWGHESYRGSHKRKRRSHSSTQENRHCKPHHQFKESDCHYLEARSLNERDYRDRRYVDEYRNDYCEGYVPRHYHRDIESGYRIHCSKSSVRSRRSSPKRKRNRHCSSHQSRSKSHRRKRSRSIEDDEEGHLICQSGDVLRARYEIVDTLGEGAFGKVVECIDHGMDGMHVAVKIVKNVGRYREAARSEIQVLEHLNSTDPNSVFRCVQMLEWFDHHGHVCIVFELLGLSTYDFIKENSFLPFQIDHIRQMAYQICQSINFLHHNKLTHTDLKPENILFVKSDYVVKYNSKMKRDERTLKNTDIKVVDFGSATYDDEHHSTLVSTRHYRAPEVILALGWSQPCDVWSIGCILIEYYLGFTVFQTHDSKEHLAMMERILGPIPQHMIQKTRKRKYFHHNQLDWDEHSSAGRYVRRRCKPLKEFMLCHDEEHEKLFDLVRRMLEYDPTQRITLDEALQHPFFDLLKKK
How it was run: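 Recombinant human Clk4 (25 nM) phosphorylated RS repeat peptide (100 uM) with 1 uM ATP in Tris pH 7.5/MgCl2/EGTA/DTT/Triton buffer for 4.5 h at room temperature. Residual ATP was quantified by Kinase-Glo luciferase luminescence.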

[13] = molecular target: Dual specificity protein kinase CLK4 (Homo sapiens) (UniProt Q9HAZ1); assay: qHTS Assay for Inhibitors of CDC-like Kinase 4 (ADP-FP Assay) (AID 1795); conditions: Transcreener ADP fluorescence polarization; series mostly up to 50 µM; further: nearly all actives have a fitted effect of over 60% in size; further: potency means the concentration at half of the fitted maximal effect
How it was run: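 Recombinant human Clk4 (6.25 nM) phosphorylated RS repeat peptide (100 uM) with 1 uM ATP in Tris pH 7.5/MgCl2/EGTA/DTT/Triton buffer for one hour. ADP was quantified by Transcreener competitive fluorescence polarization against an ADP calibration curve.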

[14] = molecular target: Ubiquitin carboxyl-terminal hydrolase 1 (Homo sapiens) (UniProt O94782); assay: Inhibitors of USP1/UAF1: Pilot qHTS (AID 504865); conditions: purified USP1/UAF1, Ub-rhodamine cleavage fluorescence; series mostly up to 54.9 µM;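 further: rhodamine fluorescence freed from ubiquitin-rhodamine substrate followed over time; top concentration of the series differs between compounds; on the % scale 0 is the no-effect control and ±100 the full control effect; nearly all actives have a fitted effect of over 35% in size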
Ubiquitin carboxyl-terminal hydrolase 1 (Homo sapiens), sequence (O94782 whole entry, looked up): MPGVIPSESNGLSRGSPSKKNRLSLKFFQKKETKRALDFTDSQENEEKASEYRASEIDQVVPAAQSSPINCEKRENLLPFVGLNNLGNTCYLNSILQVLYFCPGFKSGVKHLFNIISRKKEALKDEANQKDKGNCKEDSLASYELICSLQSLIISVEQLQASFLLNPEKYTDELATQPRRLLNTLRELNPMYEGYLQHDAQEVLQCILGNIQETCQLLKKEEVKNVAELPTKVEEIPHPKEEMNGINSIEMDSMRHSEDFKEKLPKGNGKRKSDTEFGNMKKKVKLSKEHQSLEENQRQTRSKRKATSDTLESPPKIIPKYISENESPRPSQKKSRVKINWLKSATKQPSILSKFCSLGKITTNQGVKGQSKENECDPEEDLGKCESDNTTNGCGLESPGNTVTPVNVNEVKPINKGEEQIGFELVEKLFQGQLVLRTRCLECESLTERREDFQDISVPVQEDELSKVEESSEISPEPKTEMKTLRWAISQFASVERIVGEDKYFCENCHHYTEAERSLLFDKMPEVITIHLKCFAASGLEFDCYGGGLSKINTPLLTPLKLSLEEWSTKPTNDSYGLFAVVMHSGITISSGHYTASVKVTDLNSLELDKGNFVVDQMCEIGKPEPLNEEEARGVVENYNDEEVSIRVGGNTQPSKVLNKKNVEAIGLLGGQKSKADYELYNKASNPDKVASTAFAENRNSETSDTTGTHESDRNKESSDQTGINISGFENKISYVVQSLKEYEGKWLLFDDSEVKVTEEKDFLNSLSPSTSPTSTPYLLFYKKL
How it was run: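 USP1/UAF1 complex (1nM) preincubated with compound 15 min at room temperature, then Ub-Rho substrate (150nM final) added. Fluorescence read kinetically at 480/540 nm, 6 reads every 60 seconds. Buffer: 50mM HEPES pH 7.8, 0.5mM EDTA, 0.1 mg/ml BSA, 1mM TCEP, 0.01% Tween-20.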

[15] = Primary qHTS for small molecule stabilizers of the endoplasmic reticulum resident proteome: Secreted ER Calcium Modulated Protein (SERCaMP) assay (AID 1508630); conditions: SH-SY5Y GLuc-SERCaMP (Gaussia luciferase released on ER calcium loss) secretion, thapsigargin, luminescence; series mostly up to 38.4 µM; further: on the % scale 0 is the no-effect control and ±100 the full control effect
How it was run: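 GLuc-SERCaMP-expressing SH-SY5Y cells, pretreated 16 h with compound, are challenged with thapsigargin to empty ER calcium stores; after 4 h, coelenterazine is added directly to the medium and luminescence is imaged.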

[16] = molecular target: Cytochrome P450 2C9 (Homo sapiens) (UniProt P11712); assay: qHTS Assay for Inhibitors and Substrates of Cytochrome P450 2C9 (AID 883); conditions: recombinant CYP2C9, luciferin-H luminescence, 60 min; series mostly up to 57.1 µM; further: nearly all actives have a fitted effect of over 60% in size; further: potency means the concentration at half of the fitted maximal effect
Cytochrome P450 2C9 (Homo sapiens), sequence (P11712 whole entry, looked up): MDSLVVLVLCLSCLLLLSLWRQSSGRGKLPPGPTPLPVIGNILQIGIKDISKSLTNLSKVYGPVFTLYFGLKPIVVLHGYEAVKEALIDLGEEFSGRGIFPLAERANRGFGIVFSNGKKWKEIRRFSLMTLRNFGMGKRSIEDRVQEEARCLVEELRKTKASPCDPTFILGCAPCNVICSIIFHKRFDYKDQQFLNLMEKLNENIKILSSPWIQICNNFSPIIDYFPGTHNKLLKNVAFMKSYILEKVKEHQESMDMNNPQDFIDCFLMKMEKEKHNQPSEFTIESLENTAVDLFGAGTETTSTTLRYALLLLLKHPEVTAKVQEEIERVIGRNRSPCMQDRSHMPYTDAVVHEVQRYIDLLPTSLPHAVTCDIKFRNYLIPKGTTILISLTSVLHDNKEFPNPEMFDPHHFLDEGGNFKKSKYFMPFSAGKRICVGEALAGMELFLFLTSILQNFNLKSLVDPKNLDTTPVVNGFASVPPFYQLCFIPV
How it was run: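 Signal: luciferase luminescence reporting luciferin produced by CYP2C9. Conditions: 10nM enzyme, Luciferin-H 100uM at KM, 25mM KPO4, 37C, 60 min NADPH-driven reaction. Reference: 57uM sulphaphenazole as 100% inhibition.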

[17] = molecular target: Cytochrome P450 2C19 (Homo sapiens) (UniProt P33261); assay: qHTS Assay for Inhibitors and Substrates of Cytochrome P450 2C19 (AID 899); conditions: recombinant CYP2C19, luciferin-H EGE luminescence; series mostly up to 57.1 µM; further: potency means the concentration at half of the fitted maximal effect; nearly all actives have a fitted effect of over 60% in size
How it was run: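 Signal comes from luciferase acting on luciferin released by CYP2C19-mediated hydroxylation of Luciferin-H EGE, 10uM (KM). Assay mix: 5nM enzyme, 50mM KPO4; 60 min at 37C with NADPH regeneration. Data normalized against 57uM ketoconazole.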

[18] = qHTS Assay for Identification of Small Molecule Agonists for Hypoxia Response Element Signaling Pathway (AID 914; active means well fitted activation curve with a large enough effect in the signal ratio, with a control signal flat, not every such curve was filed as active; the % refers to the signal ratio; further: % of control where 0% means no effect); conditions: ME-180 (cervical carcinoma) HRE-bla reporter, beta-lactamase ratio, CoCl2, 17 h; activation: active compounds read high
How it was run: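 AC50 values come from titration-series %Activity, taken as the 460/530nm ratio of CCF4 fluorescence (excitation 405nm). CellSensor HRE-bla ME-180 cells were treated 17 hours at 37 C with compound plus an EC50 level of CoCl2.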

[19] = molecular target: Dual specificity protein kinase CLK4 (Homo sapiens) (UniProt Q9HAZ1); assay: qHTS Assay for Inhibitors of CDC-like Kinase 4 (ADP-Glo Assay) (AID 1771); conditions: recombinant CLK4, ADP-Glo luminescence; series mostly up to 80 µM; further: potency means the concentration at half of the fitted maximal effect; nearly all actives have a fitted effect of over 70% in size
How it was run: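 25 nM Clk4 with 100 uM RS repeat peptide and 1 uM ATP (final) in buffer with 2 mM MgCl2, 0.5 mM EGTA, 2.5 mM DTT, 0.01% Triton X-100; 1 h at room temperature; ADP-Glo luminescence for ADP formed.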

## COc1ccc2[nH]cc(CCNc3ccnc(-c4ccc(C(=O)N(C)C)cc4)n3)c2c1
[1]
  Potency: > 11.4 µM
[2]
  activity change, negative = inhibition: -14.6%
[3]
  Potency: 12.6 µM (active)
[4]
  activity change, negative = inhibition: -3.74%
[5]
  activity, negative = inhibition: -20.4%
[6]
  Potency: > 46 µM
[7]
  Potency: > 46 µM
[8]
  Potency: inactive
[9]
  Potency: inactive
[10]
  Potency: 3.16 µM (active)
[11]
  Potency: inactive
[12]
  Potency: inactive
[13]
  Potency: inactive
[14]
  Potency: inactive
[15]
  outcome: inactive

## COc1ccccc1CCn1c(=O)c(-c2cccs2)nc2cncnc21
[1]
  Potency: > 11.4 µM
[2]
  activity change, negative = inhibition: -29.2%
[3]
  Potency: 2 µM (active)
[4]
  activity change, negative = inhibition: -5.89%
[5]
  activity, negative = inhibition: -0.377%
[6]
  Potency: > 9.22 µM
[7]
  Potency: > 46 µM
[8]
  Potency: inactive
[16]
  Potency: 2.51 µM (active)
[10]
  Potency: 3.16 µM (active)
[11]
  Potency: inactive
[17]
  Potency: 2 µM (active)
[12]
  Potency: inactive
[13]
  Potency: inactive
[14]
  Potency: inactive
[15]
  outcome: inactive

## COc1ccc2[nH]cc(CCNc3ccnc(-c4ccccc4C(F)(F)F)n3)c2c1
[1]
  Potency: > 11.4 µM
[2]
  activity change, negative = inhibition: -10.2%
[3]
  Potency: 3.98 µM (active)
[4]
  activity change, negative = inhibition: -1.93%
[5]
  activity, negative = inhibition: -14.8%
[6]
  Potency: > 46 µM
[7]
  Potency: > 46 µM
[8]
  Potency: inactive
[9]
  Potency: inactive
[10]
  Potency: 2 µM (active)
[11]
  Potency: inactive
[12]
  Potency: inactive
[13]
  Potency: inactive
[15]
  outcome: inactive

## c1ccc2c(N3CCOCC3)nc(-c3ccoc3)nc2c1
[1]
  Potency: > 11.4 µM
[2]
  activity change, negative = inhibition: -5.2%
[3]
  Potency: 1.26 µM (active)
[4]
  activity change, negative = inhibition: 12.4%
[5]
  activity, negative = inhibition: -2.69%
[6]
  Potency: > 46 µM
[7]
  Potency: > 46 µM
[8]
  Potency: inactive
[10]
  Potency: 6.31 µM (active)
[11]
  Potency: inactive
[12]
  Potency: inactive
[13]
  Potency: 14.1 µM (active)
[14]
  Potency: inactive
[15]
  outcome: inactive

## Cc1noc(C)c1-c1nccc(NC2CC2)n1
[1]
  Potency: > 11.4 µM
[2]
  activity change, negative = inhibition: 13.6%
[3]
  Potency: 0.1 µM (active)
[4]
  activity change, negative = inhibition: 19.7%
[5]
  activity, negative = inhibition: 1.49%
[6]
  Potency: > 46 µM
[7]
  Potency: > 46 µM
[8]
  Potency: inactive
[9]
  Potency: inactive
[16]
  activity change, negative = inhibition: 3.44% [at 2.29 µM]
[10]
  Potency: 2.51 µM (active)
[11]
  Potency: inactive
[12]
  Potency: inactive
[13]
  Potency: inactive
[14]
  Potency: inactive
[15]
  outcome: inactive

## COc1ccccc1CNc1cc(-c2ccc(C(=O)N(C)C)cc2)ncn1
[1]
  Potency: > 11.4 µM
[3]
  Potency: 7.94 µM (active)
[4]
  activity change, negative = inhibition: 8.83%
[6]
  Potency: > 46 µM
[7]
  Potency: > 46 µM
[8]
  Potency: inactive
[11]
  Potency: inactive
[18]
  activation: 6.06%
[12]
  Potency: 7.08 µM (active)
[19]
  Potency: 7.08 µM (active)
[14]
  Potency: inactive
[15]
  outcome: inactive
